From PubChem BioAssay
Activity calls are given as the source filed them.

Assays:
[1] = binders of probe aFSTL3 on microarray, primary screen, stem cell growth factor project, biochemical, small-molecule microarray, fluorescence 635/667 (AID 1064); conditions: higher = more signal;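 also: measures binding of the biotinylated anti-FSTL3 antibody to printed compounds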
[2] = binders from COS7 lysate, DM2A8 probe, primary screen, torsin A project, cell lysate, small-molecule microarray, fluorescence 635/667 (AID 1065); conditions: higher = more signal, COS7 lysate expressing mutant human TOR1A
[3] = binders of probe aFGF2 on microarray, primary screen, stem cell growth factor project, biochemical, small-molecule microarray, fluorescence 635/667 (AID 1067); conditions: higher = more signal;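 also: measures binding of biotinylated aFGF2 protein to printed compounds on slides; z-score merges feature fluorescence and signal-to-noise across triplicate slides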
[4] = binders of probe aFGF10 on microarray, primary screen, stem cell growth factor project, biochemical, small-molecule microarray, fluorescence 635/667 (AID 1071); conditions: higher = more signal;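 also: score merges 667 nm spot intensity and signal to noise from triplicate slides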
[5] = target: Neurogenic locus notch homolog protein 2 (Homo sapiens) (UniProt Q04721); experiment: Notch2 binders on small-molecule microarrays, primary screen, biochemical, small-molecule microarray, 635 nm fluorescence, stem cell growth factors (AID 1073); conditions: Notch2 binding, higher = more signal
Sequence of Neurogenic locus notch homolog protein 2 (Homo sapiens) (Q04721 whole entry, looked up, canonical isoform): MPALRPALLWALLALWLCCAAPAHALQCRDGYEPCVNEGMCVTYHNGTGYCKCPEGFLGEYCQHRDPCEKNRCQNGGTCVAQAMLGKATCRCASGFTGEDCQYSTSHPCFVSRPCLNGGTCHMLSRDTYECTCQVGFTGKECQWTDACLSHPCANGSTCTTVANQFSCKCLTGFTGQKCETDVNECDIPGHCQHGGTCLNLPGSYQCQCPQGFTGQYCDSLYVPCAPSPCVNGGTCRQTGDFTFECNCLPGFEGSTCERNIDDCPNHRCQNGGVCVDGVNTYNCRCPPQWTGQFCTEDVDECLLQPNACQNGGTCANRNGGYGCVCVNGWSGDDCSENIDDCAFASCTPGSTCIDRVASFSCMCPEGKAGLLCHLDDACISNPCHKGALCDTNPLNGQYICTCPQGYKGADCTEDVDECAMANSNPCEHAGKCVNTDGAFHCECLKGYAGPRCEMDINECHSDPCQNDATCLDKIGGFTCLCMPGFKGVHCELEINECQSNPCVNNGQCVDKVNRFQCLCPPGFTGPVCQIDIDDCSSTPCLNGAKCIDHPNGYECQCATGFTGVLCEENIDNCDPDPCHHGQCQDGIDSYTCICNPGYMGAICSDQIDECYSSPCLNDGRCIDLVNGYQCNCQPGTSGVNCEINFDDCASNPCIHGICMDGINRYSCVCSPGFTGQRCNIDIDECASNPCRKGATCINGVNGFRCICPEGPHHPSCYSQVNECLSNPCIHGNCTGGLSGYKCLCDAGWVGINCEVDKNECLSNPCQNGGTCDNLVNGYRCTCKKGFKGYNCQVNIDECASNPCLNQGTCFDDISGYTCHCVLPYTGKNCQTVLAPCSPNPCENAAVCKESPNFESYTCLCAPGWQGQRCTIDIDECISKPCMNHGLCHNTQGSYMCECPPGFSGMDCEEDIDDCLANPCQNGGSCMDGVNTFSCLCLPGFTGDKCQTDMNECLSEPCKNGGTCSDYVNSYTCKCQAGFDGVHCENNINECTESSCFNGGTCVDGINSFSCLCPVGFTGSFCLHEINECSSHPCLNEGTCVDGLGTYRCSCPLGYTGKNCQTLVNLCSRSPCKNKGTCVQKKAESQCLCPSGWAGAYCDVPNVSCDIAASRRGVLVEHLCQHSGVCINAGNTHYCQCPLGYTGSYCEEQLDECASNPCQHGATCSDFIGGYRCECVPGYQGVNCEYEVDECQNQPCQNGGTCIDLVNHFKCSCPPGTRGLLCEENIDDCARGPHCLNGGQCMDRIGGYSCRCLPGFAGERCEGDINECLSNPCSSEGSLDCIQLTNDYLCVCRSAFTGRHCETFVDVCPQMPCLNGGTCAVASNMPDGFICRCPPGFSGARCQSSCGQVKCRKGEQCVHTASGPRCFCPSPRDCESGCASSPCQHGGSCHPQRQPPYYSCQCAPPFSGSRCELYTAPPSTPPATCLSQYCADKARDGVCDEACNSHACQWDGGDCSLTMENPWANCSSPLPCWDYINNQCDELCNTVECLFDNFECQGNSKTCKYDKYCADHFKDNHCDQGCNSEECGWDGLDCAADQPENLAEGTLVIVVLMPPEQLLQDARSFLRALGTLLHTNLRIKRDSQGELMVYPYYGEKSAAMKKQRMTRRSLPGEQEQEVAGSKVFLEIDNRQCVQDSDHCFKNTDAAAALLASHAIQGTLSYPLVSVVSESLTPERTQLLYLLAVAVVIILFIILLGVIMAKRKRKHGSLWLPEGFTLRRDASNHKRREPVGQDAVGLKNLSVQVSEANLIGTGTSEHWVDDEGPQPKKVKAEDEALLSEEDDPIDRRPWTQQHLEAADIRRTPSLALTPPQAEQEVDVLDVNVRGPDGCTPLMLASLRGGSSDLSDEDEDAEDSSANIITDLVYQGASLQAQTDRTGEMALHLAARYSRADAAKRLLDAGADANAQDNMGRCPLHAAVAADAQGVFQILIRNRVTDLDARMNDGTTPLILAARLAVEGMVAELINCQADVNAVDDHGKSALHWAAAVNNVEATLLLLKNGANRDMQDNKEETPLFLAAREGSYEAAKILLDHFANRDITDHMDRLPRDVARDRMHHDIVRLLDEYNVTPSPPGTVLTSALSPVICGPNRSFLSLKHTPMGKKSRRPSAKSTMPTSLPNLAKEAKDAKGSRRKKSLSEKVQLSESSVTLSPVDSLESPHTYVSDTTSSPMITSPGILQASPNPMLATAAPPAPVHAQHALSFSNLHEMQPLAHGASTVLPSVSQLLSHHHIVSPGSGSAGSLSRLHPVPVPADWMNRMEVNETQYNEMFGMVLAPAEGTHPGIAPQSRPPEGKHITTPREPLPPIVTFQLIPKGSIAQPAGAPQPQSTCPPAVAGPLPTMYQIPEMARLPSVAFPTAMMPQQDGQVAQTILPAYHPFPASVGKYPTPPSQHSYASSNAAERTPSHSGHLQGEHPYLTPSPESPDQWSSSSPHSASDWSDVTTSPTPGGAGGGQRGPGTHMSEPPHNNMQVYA

[6] = target: Pro-neuregulin-1, membrane-bound isoform (Homo sapiens) (UniProt Q02297); experiment: NRG1 binders on small-molecule microarrays, primary screen, psychiatric disease protein project, biochemical, small-molecule microarray, fluorescence 635/667 (AID 1075); conditions: NRG1 binding, 635 nm fluorescence, higher = more signal;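 also: score combines 667 nm spot fluorescence with signal to noise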
Sequence of Pro-neuregulin-1, membrane-bound isoform (Homo sapiens) (Q02297 whole entry, looked up, the tested form may be a part, canonical isoform): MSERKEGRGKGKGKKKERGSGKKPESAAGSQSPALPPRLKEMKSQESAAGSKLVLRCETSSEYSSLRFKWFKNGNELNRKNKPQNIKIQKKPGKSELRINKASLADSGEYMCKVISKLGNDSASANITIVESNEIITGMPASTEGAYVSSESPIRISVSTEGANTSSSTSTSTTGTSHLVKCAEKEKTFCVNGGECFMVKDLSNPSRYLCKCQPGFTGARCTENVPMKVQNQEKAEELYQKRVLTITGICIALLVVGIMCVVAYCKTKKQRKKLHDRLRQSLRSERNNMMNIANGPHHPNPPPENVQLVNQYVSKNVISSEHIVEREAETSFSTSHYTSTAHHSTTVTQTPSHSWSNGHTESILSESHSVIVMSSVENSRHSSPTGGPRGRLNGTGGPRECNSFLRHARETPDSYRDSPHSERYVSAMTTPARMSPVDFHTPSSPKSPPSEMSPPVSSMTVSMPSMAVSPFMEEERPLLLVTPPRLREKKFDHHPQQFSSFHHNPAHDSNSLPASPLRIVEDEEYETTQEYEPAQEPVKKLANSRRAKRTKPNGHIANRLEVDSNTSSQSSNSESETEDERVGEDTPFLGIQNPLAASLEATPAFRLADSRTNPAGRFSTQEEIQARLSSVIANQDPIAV

[7] = tested on: Neuregulin-1 EGF-like domain; experiment: binders of neuregulin-1 EGF-like domain, primary screen, biochemical, small-molecule microarray, 635 nm fluorescence (AID 1081); conditions: small-molecule microarray binding, higher = more signal;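 also: binding of the protein to compounds printed on small-molecule microarray slides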
[8] = FRG1 promoter luciferase signal modulators, primary screen, FRG1 inhibition for FSHD, cell-based, C2C12 myotubes, firefly/Renilla luciferase, luminescence (AID 1084); conditions: higher = more signal, called active from +8 up or from −8 down
[9] = binders of probe aFST on microarray, primary screen, stem cell growth factor project, biochemical, small-molecule microarray, fluorescence 635/667 (AID 1086); conditions: higher = more signal;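 also: score merges 667 nm fluorescence with signal-to-noise of each printed compound spot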
[10] = binders of probe aHhip on microarray, primary screen, stem cell growth factor project, biochemical, small-molecule microarray, fluorescence 635/667 (AID 1087); conditions: higher = more signal;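 also: score merges spot fluorescence at 667nm with spot signal to noise ratio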
[11] = tested on: PRMT1 (protein arginine N-methyltransferase 1); experiment: PRMT1 binders on small-molecule microarrays, primary screen, biochemical, small-molecule microarray, 635 nm fluorescence (AID 1088); conditions: small-molecule microarray binding, higher = more signal;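 also: binding of Prmt1 protein to compounds spotted on small-molecule microarray slides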
[12] = yeast growth modulation, basal conditions, primary screen, YJM789 clinical isolate, OD600, 24 h (AID 1089);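 also: growth of clinical yeast isolate S. cerevisiae YJM 789 seeded 1000 cells per well; test concentration not given here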; conditions: S. cerevisiae YJM789 growth, higher = more signal, called active from +8 up or from −8 down
[13] = fission yeast growth modulation, primary screen, strain 972, OD600, 24 h, no modulator (AID 1090);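 also: basal condition with compound alone and no growth modifier present; test concentration not given here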; conditions: S. pombe 972 growth, higher = more signal, called active from +8 up or from −8 down
[14] = S. cerevisiae growth modulation with rapamycin, primary screen, strain BY4716, OD600, 96 h (AID 1091); conditions: higher = more signal, called active from +8 up or from −8 down; also: test concentration not given here
[15] = target: Torsin-1A-interacting protein 2 (Homo sapiens) (UniProt Q8NFQ8); experiment: LULL1 binders on small-molecule microarray, primary screen, cell lysate, human LULL1 lysate, 635/667 nm fluorescence (AID 1092); conditions: hLULL1 lysate binding, 635 nm fluorescence, higher = more signal;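 also: probe is lysate of COS7 cells overexpressing human LULL1; score merges per-feature 667 nm fluorescence with signal-to-noise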
Sequence of Torsin-1A-interacting protein 2 (Homo sapiens) (Q8NFQ8 whole entry, looked up): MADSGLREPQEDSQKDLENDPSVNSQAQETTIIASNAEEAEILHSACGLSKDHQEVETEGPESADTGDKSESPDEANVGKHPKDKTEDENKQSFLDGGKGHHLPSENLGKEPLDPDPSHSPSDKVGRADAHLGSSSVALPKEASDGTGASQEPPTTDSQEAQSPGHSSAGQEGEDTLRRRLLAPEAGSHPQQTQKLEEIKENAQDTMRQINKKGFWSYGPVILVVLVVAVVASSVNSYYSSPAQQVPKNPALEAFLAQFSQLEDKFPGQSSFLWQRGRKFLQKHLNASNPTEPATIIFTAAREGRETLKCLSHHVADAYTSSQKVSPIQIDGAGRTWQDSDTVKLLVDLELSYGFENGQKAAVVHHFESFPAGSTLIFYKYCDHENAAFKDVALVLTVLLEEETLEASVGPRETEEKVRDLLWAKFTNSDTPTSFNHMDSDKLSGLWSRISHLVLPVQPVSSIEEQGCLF

[16] = E. coli growth modulation, two-sided OD650, primary screen, E. coli filamentation project, strain DRC41, 24 h (AID 1093); conditions: OD650, 24 h, higher = more signal, called active from +8 up or from −8 down;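 also: MC1000 strain lacking acrAB efflux and sulA so SOS filamentation is blocked; test concentration not given here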
[17] = small-molecule microarray binders of probe aLefty2, primary screen, biochemical, biotinylated probe, 635/667 nm fluorescence (AID 1094); conditions: higher = more signal;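 also: score merges spot fluorescence near 667 nm with spot signal-to-noise ratio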
[18] = tested on: Noggin (protein binding on small-molecule microarray); experiment: Noggin binders on small-molecule microarray, primary screen, biochemical, 635/667 nm fluorescence (AID 1095); conditions: 635 nm fluorescence, higher = more signal;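 also: score merges 667 nm feature fluorescence with signal to noise over triplicate slides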
[19] = target: Neurogenic locus notch homolog protein 3 (Homo sapiens) (UniProt Q9UM47); experiment: NOTCH3 binders on small-molecule microarray, primary screen, biochemical, 635/667 nm fluorescence (AID 1096); conditions: NOTCH3 binding, 635 nm fluorescence, higher = more signal
[20] = small-molecule microarray binders of probe aEGFR, primary screen, biochemical, biotinylated probe, 635/667 nm fluorescence (AID 1097); conditions: higher = more signal;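 also: probe is a biotinylated anti-EGFR antibody binding compounds printed on slides; score combines fluorescence near 667 nm and signal to noise of each spot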

Structure (SMILES) | composite z-score [1] | composite z-score [2] | composite z-score [3] | composite z-score [4] | composite z-score [5] | composite z-score [6] | composite z-score [7] | z-score [8] | composite z-score [9] | composite z-score [10] | composite z-score [11] | z-score [12] | z-score [13] | z-score [14] | composite z-score [15] | z-score [16] | composite z-score [17] | composite z-score [18] | composite z-score [19] | composite z-score [20]
C[C@@H]1CC[C@H]2C(=O)O[C@@H](COc3ccc(C(C)(C)C)cc3)CN2[C@@H]1c1ccc(Br)cc1 | -0.368 | -0.257 | -0.162 | -0.249 | -0.538 | -0.0758 | -0.976 | 1.03 (inactive) | -0.217 | -0.134 | -0.118 | 0.228 (inactive) | -0.492 (inactive) | 0.147 (inactive) | -0.158 | -0.0121 (inactive) | 0.464 | -0.835 | -0.91 | -0.0946
C[C@H]1CC[C@H]2C(=O)OC(CO)CN2[C@@H]1c1ccc(Br)cc1 (stereo not given in full) | -0.321 | 0.414 | -0.145 | -0.0786 | -0.453 | -0.365 | 0.374 | -0.761 (inactive) | -0.104 | -0.0645 | 0.14 | -0.276 (inactive) | -0.315 (inactive) | 0.603 (inactive) | -0.467 | 0.458 (inactive) | -0.236 | 0.0982 | -0.0249 | -0.145
O=C(C=Cc1ccc2c(c1)OCO2)c1ccc(F)cc1 | -0.0346 | 0.668 | 0.0173 | 0.3 | -0.207 | -0.204 | -0.0248 | 0.964 (inactive) | 0.348 | -0.0994 | -0.458 | -0.935 (inactive) | -15.1 (active) | 3.87 (inactive) | -0.779 | 0.704 (inactive) | -0.132 | 0.87 | 0.142 | 0.131
CCOC(=O)NN=C1C[C@@H](O)[C@@H](O)[C@@H]2[C@@H]3C(=O)N(C(C)(C)C)C(=O)[C@@H]3CC[C@H]12 | -0.306 | 0.367 | -0.163 | 0.255 | 0.444 | -0.135 | 0.603 | -0.848 (inactive) | 0.497 | 0.0401 | -0.247 | 0.438 (inactive) | 0.277 (inactive) | -0.397 (inactive) | -0.3 | 0.443 (inactive) | -0.101 | 0.708 | 0.235 | 0.039
CCOC(=O)[C@H](Cc1ccccc1)NC(=O)CCC1CC(OC(=O)NCCc2ccc(F)cc2)CC2(CCCC(COC(=O)NCCCN3CCCC3=O)O2)O1 (stereo not given in full) | -0.478 | 0.291 | -0.0628 | 0.328 | 1.16 | 0.533 | 0.394 | -1.9 (inactive) | 0.326 | -0.0994 | 1.37 | -1.68 (inactive) | -0.574 (inactive) | 0.674 (inactive) | 2 | -0.806 (inactive) | -0.0986 | 0.373 | 1.14 | 0.006
COc1cccc([C@H]2Oc3ccc(OC)cc3C(=NOC[C@@H](O)COCc3ccco3)[C@@H]2O)c1 | -0.434 | 0.0488 | -0.158 | -1.12 | -1.29 | -0.984 | -1.7 | -0.765 (inactive) | -0.625 | -0.388 | -1.03 | -2.24 (inactive) | -1.36 (inactive) | -1.22 (inactive) | -1.32 | 0.32 (inactive) | -0.103 | -0.149 | -1.88 | -0.274
O=C1C2=CC[C@H]3C(=O)N(c4cccc(Oc5ccccc5)c4)C(=O)[C@H]3[C@H]2[C@H](O)[C@@H]2O[C@H]12 | -0.476 | 0.337 | -0.14 | 0.258 | -0.139 | 0.0597 | 0.129 | -0.492 (inactive) | 0.373 | -0.184 | 0.435 | 0.135 (inactive) | -0.974 (inactive) | -0.147 (inactive) | -0.122 | -0.425 (inactive) | -0.139 | 0.744 | 0.92 | -0.0219
C#CCCCON=C1C[C@@H](O)[C@@H](O)[C@@H]2[C@@H]3C(=O)N(c4ccc(F)cc4F)C(=O)[C@@H]3CC[C@H]12 | -0.381 | 0.872 | -0.0788 | 0.216 | 0.342 | 0.454 | 0.765 | -1.17 (inactive) | 0.326 | 0.0373 | 1.43 | -0.989 (inactive) | -1.41 (inactive) | -1.5 (inactive) | 2.13 | 0.534 (inactive) | -0.226 | 0.844 | 0.793 | -0.0187
CON=C[C@@H](NS(=O)(=O)c1ccc(C)cc1)[C@H](C)C=CCC(=O)OC | -0.303 | 0.0827 | -0.125 | -0.224 | -0.98 | -0.23 | 0.0812 | 0.494 (inactive) | -0.371 | -0.189 | -0.327 | 0.903 (inactive) | 0.435 (inactive) | 0.719 (inactive) | -0.312 | 0.306 (inactive) | -0.138 | 0.26 | -0.0877 | -0.289
COC(=O)[C@H](C)NC(=O)CCC1CC(OC(=O)NCc2ccc3c(c2)OCO3)CC2(CCCC(COC(=O)NCC(c3ccccc3)c3ccccc3)O2)O1 (stereo not given in full) | -0.686 | 0.7 | -0.0541 | 1.17 | 0.994 | 0.682 | 1.28 | 2.96 (inactive) | 0.132 | 0.0201 | 1.55 | -0.256 (inactive) | -0.58 (inactive) | -0.122 (inactive) | 2.65 | -0.502 (inactive) | -0.118 | 1.5 | 1.06 | 0.0004
